The compounds below were run against AMP-activated protein kinase, AMPK (Homo sapiens) (UniProt P54646+O43741+P54619+Q9UGJ0+Q9Y478+Q13131+Q9UGI9) (assay: AMP-dependent Kinase enzyme assay. An in vitro enzyme assay that detects ADP turnover that is directly proportional to AMPK activity. This uses naive AMPK that is activated during the assay with MK-8722). Conditions: 30 µM.
Type: functional
Set-up: scale not given: direction of the effect not stated beside the values

Compared with `COc1ccc(CC2(CO)CCN(c3cc(C(N)=O)ccn3)CC2)cc1`, `COc1ccc(NCCC(=O)NCc2cccnc2N(C)C)cc1` is higher in Percent Effect: 8.7% for the first, 22.9% for the second.

Compared with `O=c1ccc(S(=O)(=O)N2CCCC2)cn1CC1CCCCO1` (stereo not given), `CCn1cnnc1CNS(=O)(=O)N1CCCC1c1ccc(C)o1` (stereo not given) is lower in Percent Effect: 6.91% for the first, 0.967% for the second.

Going from `CCCN1CCC(CC(=O)NCc2cc(O)ncn2)CC1` to `CN1CCCC(CCC(=O)NCCc2nnc(N)s2)C1` (stereo not given), the Percent Effect rises from -4.63% to -1.67%.

Going from `O=C1NCCCCC1NC(=O)N1CCCc2cc(F)ccc21` (stereo not given) to `Cc1cc(CC(=O)NC2CCCN(Cc3ccccc3)C2=O)n[nH]1` (stereo not given), the Percent Effect rises from 6.88% to 9.56%.

Going from `Cc1ccc(Br)cc1C(=O)Nc1cc(C(N)=O)n(C)c1` to `Cc1cc(C(N)=O)ccc1NC(=O)N1CCN(c2cccs2)CC1`, the Percent Effect falls from 0.519% to -2.73%.

Going from `NC(=O)C1CCN(C(=O)NC(Cc2ccccc2)C(F)(F)F)CC1` (stereo not given) to `C[C@H](N)C(=O)N1CCC(c2[nH]ncc2-c2ccccc2)CC1`, the Percent Effect falls from 0.0823% to -8.96%.

Compared with `CCn1cnnc1CCNc1nc(C)cc(C)c1C#N`, `CCCC(=O)NCCc1cc(NC)nc(-c2ccccn2)n1` is higher in Percent Effect: -7.29% for the first, -2.74% for the second.

First: COc1ccccc1CN(Cc1nc(Cc2ccccc2)no1)C1CC1
Second: CN(Cc1csc(-c2ccccc2)n1)Cc1ncccc1C(=O)O
The Percent Effect of the first is higher: 12.8% for the first, 5.39% for the second.

First: N#CC1COCCN1C(=O)c1ccc2[nH]ccc2c1 (stereo not given)
Second: O=C(c1cscn1)N1CCc2[nH]nc(Nc3ccccc3)c2C1
The Percent Effect of the first is lower: 7.92% for the first, 10.9% for the second.

Going from `NC(=O)c1csc(N2C[C@@H](CN3CCCCC3)[C@@H](CO)C2)n1` to `Nc1cc(-c2c[nH]nc2C2CCN(C(=O)C3CCCC3)C2)ccn1` (stereo not given), the Percent Effect falls from -3.06% to -6.9%.

First: Cc1ccc(CNC(C)(C)c2noc(C(C)(C)C)n2)o1
Second: CC(C)(C)c1ccc(C(=O)C2CCCN(C(=O)CNS(C)(=O)=O)C2)cc1 (stereo not given)
The Percent Effect of the first is lower: 0.8% for the first, 0.896% for the second.

Compared with `COCCN1CCN(Cc2cnc(C3(C)CCCCO3)nc2)CC1` (stereo not given), `CCc1cnc(N2CCCC(CCC(N)=O)C2)nc1` (stereo not given) is lower in Percent Effect: 11.3% for the first, -6.19% for the second.

Going from `CCN(Cc1cnc(C)cn1)C1CCN(c2ccccc2)C1=O` (stereo not given) to `CN(Cc1csc(-c2cccs2)n1)Cc1ncccc1C(=O)O`, the Percent Effect rises from -4.52% to -1.78%.

Going from `COc1ccc(Cc2nnc(NC(=O)C3CC34CCC4)s2)cc1OC` (stereo not given) to `COc1ccc(F)cc1-c1ccccc1CC1CNCCNC1=O` (stereo not given), the Percent Effect rises from 4.1% to 4.74%.

First: COc1c(C2CCCN2CC(=O)N(C)Cc2ccco2)c(C)nn1C (stereo not given)
Second: CCc1nc(CN(C)C(=O)CSC)no1
The Percent Effect of the first is lower: 1.41% for the first, 1.82% for the second.

Compared with `CNC(=O)C1CCN(c2ncnc3c2CCN(C(=O)C2CC2)C3)C1` (stereo not given), `Cc1nc(OCC(=O)N2CCCC2)cc(-n2cccn2)n1` is higher in Percent Effect: 2.51% for the first, 3.39% for the second.

First: CC(NC(=O)NC1CCN(Cc2ccncc2)CC1)c1ccc(F)cc1 (stereo not given)
Second: c1cc(CNCc2ccc(-n3cncn3)nc2)cc(OC2CCCC2)c1
The Percent Effect of the first is lower: 7.79% for the first, 9.46% for the second.

Compared with `CC(c1nc(-c2ccccc2)no1)N1CCc2c(ncn2C2CC2)C1` (stereo not given), `CC(C)c1nc(CSc2nnc(-c3cccs3)n2CC(N)=O)no1` is lower in Percent Effect: 10.5% for the first, -6.28% for the second.

Going from `CNC(=O)c1noc(CN2CC[C@](C)(O)[C@H](C)C2)n1` to `COCC1CCN(c2ccnc3ccsc23)C1` (stereo not given), the Percent Effect rises from -4.9% to 4.92%.

First: Cc1nnc(CCNC(=O)Nc2ccc(S(C)(=O)=O)cc2)[nH]1
Second: CCOC(=O)N(C)CC(=O)NCCc1coc(-c2ccc(C)cc2)n1
The Percent Effect of the first is higher: 6.21% for the first, -1.7% for the second.

— ChEMBL document CHEMBL3988442, “University of Dundee, Small-Polar-MMV Screening Library” (2021)
